Potency and activity change, negative = inhibition data for 103 compounds are collected here from PubChem BioAssay AID588342 (National Center for Advancing Translational Sciences (NCATS), 2011).

The campaign covered roughly 360,000 compounds. About 25,000 (6.9%) were called active. Entries that show only a call come without a potency. About 9% were inconclusive and are not listed. Calls follow the shape of the dose curve; as a rule, active = well fitted inhibition curve with a large enough effect; inconclusive = small, poorly fitted or top-dose-only effect; inactive = flat fitted curve, though single readings scatter. For the sample, actives were picked, then their nearest neighbours and some compounds at random.
Potency is read from the fitted curve at half-maximal effect.

Sequence of Luciferin 4-monooxygenase (Photinus pyralis) (P08659 whole entry, looked up): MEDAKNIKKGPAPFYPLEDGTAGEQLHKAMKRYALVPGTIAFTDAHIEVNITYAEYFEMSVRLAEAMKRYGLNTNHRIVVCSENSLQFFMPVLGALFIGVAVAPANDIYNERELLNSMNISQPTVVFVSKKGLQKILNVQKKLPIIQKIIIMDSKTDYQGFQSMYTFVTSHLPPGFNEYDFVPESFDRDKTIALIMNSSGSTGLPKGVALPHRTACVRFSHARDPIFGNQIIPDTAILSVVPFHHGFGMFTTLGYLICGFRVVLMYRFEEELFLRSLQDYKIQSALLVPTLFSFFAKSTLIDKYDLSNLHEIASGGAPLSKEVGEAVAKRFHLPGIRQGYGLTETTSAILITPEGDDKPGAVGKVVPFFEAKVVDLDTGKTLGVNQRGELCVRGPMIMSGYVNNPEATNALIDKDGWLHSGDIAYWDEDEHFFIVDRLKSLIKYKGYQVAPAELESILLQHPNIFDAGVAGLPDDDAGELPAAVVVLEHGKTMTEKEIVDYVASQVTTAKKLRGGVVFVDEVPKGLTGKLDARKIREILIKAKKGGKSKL

For the assay, the target named is Luciferin 4-monooxygenase (Photinus pyralis) (UniProt P08659). Kind of assay: qHTS profiling assay for firefly luciferase inhibitor/activator using purifed enzyme and Km concentrations of substrates (counterscreen for miR-21 project). Also: nearly all actives have a fitted effect of over 55% in size. The following applies: purified FLuc, luminescence inhibition; series mostly up to 57.5 µM. Summed up:
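Purified P. pyralis luciferase (10nM final) with 10uM D-luciferin and 10uM ATP (Km levels) in 50mM Tris acetate pH 7.5, 10mM Mg acetate, 0.01% Tween-20, 0.05% BSA; qHTS 6-point titration, ~60 µM downward; luminescence read.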
(In general: Quantitative high-throughput screening tests each substance at several concentrations.)
`O=[N+]([O-])c1ccc(NCCCO)c(C(F)(F)F)c1`: the Potency entry was “inactive”.

Consider `COc1ccccc1CC(=O)Nc1ccc(F)cc1F`, for which the Potency entry was “inactive”.

`CC(C)CC(=O)N/C(N)=N/c1nc2ccccc2s1`: the Potency is 0.953 µM (active).

Consider `Cc1ccc(S(=O)(=O)NCCC(=O)Nc2ccc(C)c(Cl)c2)cc1C`, for which the Potency entry was “inactive”.

Take `Cc1nnc(C)n1-c1ccc(C(=O)Nc2cccc(Br)c2)cc1`: the Potency entry was “inactive”.

On to `COc1ccc(C/C(C)=N/NC(=O)c2ccncc2)cc1`, for which the Potency result is “inactive”.

For the compound `COc1ccc(-n2ccn(CC(=O)Nc3ccc(C)c(C)c3)c(=O)c2=O)cc1OC`, the Potency result is “inactive”.

In the case of `CCOc1ccccc1/C=N/NC(=O)CNC(=O)COc1ccccc1`, the Potency result was “inactive”.

As to `CCc1ccc(NC(=O)c2cc3c(=O)n(Cc4cccnc4)ccc3nc2C)cc1`, the Potency entry was “inactive”.

For `COc1cccc(C(=O)CC(=O)C(=O)Nc2ccc([N+](=O)[O-])cc2C)c1`, the Potency result is “inactive”.

For the compound `O=C(CSc1ccc(-c2ccccc2)nn1)NCC1CCCO1` (stereo not drawn), the Potency result is “inactive”.

Regarding `Cc1nn(-c2ccccc2)c(C)c1/C=C/C(=O)OC(C)C(N)=O` (stereo not drawn), the Potency result is “inactive”.

As to `CCCCc1nn2c(=O)cc(COC(=O)c3cccc(NC(=O)COc4ccccc4)c3)nc2s1`, the Potency entry is “inactive”.

Regarding `CNC(=O)CN1C(=O)c2cccnc2Sc2ccccc21`, the Potency entry is “inactive”.

Turning to `CCn1c2ccccc2c2cc(NC(=O)COc3ccc(C)cc3C)ccc21`, the Potency entry is “inactive”.

For the compound `CCOC(=O)c1ccc(CN(Cc2ccccc2)S(=O)(=O)c2ccc(Cl)cc2)cc1`, the Potency result is “inactive”.

On to `COc1ccc(C2=NN(C(=O)CSc3nnnn3C)C(c3ccco3)C2)cc1` (stereo not drawn), for which the Potency result is “inactive”.

As to `CCOC(=O)N1CCN(Cc2nnc(-c3ccccc3Cl)o2)CC1`, the Potency entry was “inactive”.

In the case of `CCOC(=O)/C(=N\Nc1cc(Cl)ccc1Cl)N1CCN(C)CC1`, the Potency entry is “inactive”.

`CC(C)NC(=O)NCCCCCCS(C)=O` (stereo not drawn): the Potency result was “inactive”.

On to `CCOc1ccc(N(CC)S(=O)(=O)N2CCCC(C(=O)NCc3ccc(SC)cc3)C2)cc1` (stereo not drawn), for which the Potency entry is “inactive”.

As to `C=CCN(C(=O)Nc1ccc2c(c1)nc(C)n2C)c1ccccc1`, the Potency is 15.1 µM (active).

Turning to `COc1ccc(-n2nnnc2-c2nc3ccccc3s2)cc1`, the Potency is 0.601 µM (active).

Turning to `NC(=O)NC(CC(=O)NNC(=O)c1ccccn1)c1ccc(Cl)cc1` (stereo not drawn), the Potency result was “inactive”.

Turning to `CC(NC(=O)COC(=O)c1cc(=O)[nH]c2ccccc12)c1ccccc1` (stereo not drawn), the Potency result is “inactive”.

Take `COc1cc(SC)ccc1C(=O)Nc1nc(C)cs1`: the Potency is 0.0757 µM (active).

Regarding `COC(=O)[C@]1(C)N[C@H](c2ccc(-c3ccc(Cl)c(Cl)c3)cc2)[C@@H]2C(=O)N(C)C(=O)[C@@H]21`, the Potency was 15.1 µM (active).

Regarding `COc1ccc(C(=O)CCC(=O)Nc2ccc(Cl)cc2)cc1`, the Potency entry is “inactive”.

On to `CN(Cc1cccnc1)C(=O)c1cc(COc2ccc3ncccc3c2)on1`, for which the Potency entry was “inactive”.

As to `CCOc1cc(/C=C/C(=O)OCC(=O)NCCN2C(=O)CSC2=O)ccc1OCC(C)C`, the Potency entry was “inactive”.

With `O=C(NNS(=O)(=O)c1ccccc1C(F)(F)F)c1cc2ncc(C(F)(F)F)cc2s1`, the Potency result is “inactive”.

Turning to `O=C(Nc1ccc(S(=O)(=O)N2CCCCC2)cc1)C1CCN(C(=O)c2ccc(F)cc2)CC1`, the Potency entry is “inactive”.

As for `CC(C)Cn1c(N)c(C(=O)COC(=O)C2CCCN2C(=O)c2cccs2)c(=O)n(C)c1=O` (stereo not drawn), the Potency entry is “inactive”.

For the compound `O=S(=O)(Nc1cccc(-c2ccc(N3CCOCC3)nn2)c1)c1ccc(Cl)c(Cl)c1`, the Potency is 5.36 µM (active).

Regarding `CCc1ccc(-n2nnc(-c3nc(-c4ccccc4)no3)c2C)cc1`, the Potency was 2.13 µM (active).

For the compound `C/C(=C\c1ccccc1)C1NC(=O)c2c(sc3c2CCCC3)N1` (stereo not drawn), the Potency entry is “inactive”.

Consider `Cc1ccc(OCC(=O)OCc2cc(=O)n3nc(C4CC4)sc3n2)cc1`, for which the Potency entry is “inactive”.

For the compound `COC(=O)Cc1ccc(OCC(=O)NC2CCCC2)cc1`, the Potency result was “inactive”.

Consider `COc1cc(OC)cc(-c2nc3nc(C)c(CCC(=O)Nc4ccccc4)c(C)n3n2)c1`, for which the Potency entry is “inactive”.

For the compound `Cc1cccc(NC(=O)CSc2nc3c(c(=O)[nH]2)CCCC3)c1C`, the Potency result was “inactive”.

On to `O=C1C2C3C=CC(C4CC34)C2C(=O)N1/N=C/c1ccc(-c2ccccc2[N+](=O)[O-])o1` (stereo not drawn), for which the Potency is 10.7 µM (active).

Take `COc1ccccc1C(=O)Oc1ccc(N2C(=O)CCC2=O)cc1`: the Potency entry was “inactive”.

For `CCc1ccc(C2CC(=O)c3c([nH]c(C(=O)OCc4ccc(C)cc4)c3C)C2)cc1` (stereo not drawn), the Potency result was “inactive”.

As to `COc1ccccc1-c1nnc(C2CCN(C(=O)c3ccc(Cl)cc3)CC2)o1`, the Potency entry was “inactive”.

Take `Cc1ccc(C(=O)Nc2ccn(C)n2)cc1`: the Potency entry was “inactive”.

`CN1CCN(Cc2c(C(=O)N3CCc4ccccc4C3)nc3ccc(Cl)cn23)CC1`: the Potency result is “inactive”.

Take `COc1ccc(CNC(=O)c2ccc(NS(=O)(=O)c3ccc4[nH]c(=O)[nH]c4c3)cc2)cc1OC`: the Potency entry was “inactive”.

Turning to `COc1cccc(CN2CCc3nc(SCC(=O)Nc4ccccc4)[nH]c(=O)c3C2)c1`, the Potency entry was “inactive”.

As to `Cc1ccc2[nH]cc(CCCN3C(=O)c4ccccc4C3=O)c2c1`, the Potency entry was “inactive”.

Consider `COC(=O)C1=CO[C@@H](O[C@@H]2O[C@H](CO)[C@@H](O)[C@H](O)[C@H]2O)C2C1C[C@H](O)[C@@H]2C` (stereo partly drawn), for which the Potency entry was “inactive”.

Turning to `COc1ccc(C)cc1-n1c(-c2ccc(C)cc2)cc2c1CC(C)(C)CC2=O`, the Potency result was “inactive”.

Take `N#C/C(=C(/O)COC(=O)COc1ccc(Cl)cc1)c1nc2ccccc2[nH]1`: the Potency result is “inactive”.

For the compound `COc1ccc(C(=O)NCc2nnc(SCCOc3ccccc3)n2C)cc1`, the Potency result is “inactive”.

On to `Cc1c(Cl)cccc1NC(=O)Nc1ccc(C(=O)N2CCCC2)cc1`, for which the Potency is 5.36 µM (active).

As to `CSc1ccc(NC(=O)Cn2nnnc2-c2ccccc2F)cc1`, the Potency result is “inactive”.

Consider `CC(=C/c1ccccc1)/C=N/NC(=O)c1cc(C)oc1C`, for which the Potency is 1.35 µM (active).

For `Clc1ccc(-c2nnc(SCc3nc4ccccc4s3)o2)cc1`, the Potency is 19 µM (active).

With `Cc1ccsc1C(=O)OCC(=O)c1cc(C)n(CC2CCCO2)c1C` (stereo not drawn), the Potency is 0.151 µM (active).

As to `CCOC(=O)c1ccc(NC(=O)c2nc[nH]c2C(=O)N[C@@H](CCCCNC(=O)OC(C)(C)C)C(=O)OC(C)(C)C)cc1`, the Potency entry is “inactive”.

`COc1ccccc1C1C(C(=O)N2CCCCC2)=C(C)Nc2nc3ccccc3n21` (stereo not drawn): the Potency entry is “inactive”.

Consider `CC1=C(C(=O)OCc2ccc(C)cc2)C(c2c(Cl)cccc2Cl)CC(=O)N1` (stereo not drawn), for which the Potency result is “inactive”.

As to `CCOc1ccc2nc(N3CCCC(C(=O)Nc4cc(C)ccc4C)C3)sc2c1` (stereo not drawn), the Potency was 2.39 µM (active).

Consider `Cc1ccc(C)c(Cn2c(=O)n(CCC(=O)NCc3ccc4c(c3)OCO4)c(=O)c3sccc32)c1`, for which the Potency result was “inactive”.

For `CCn1c(SCC(=O)NC2CCCC2)nnc1-c1ccoc1C`, the Potency result was “inactive”.

Take `Cc1ccc(-c2nc(Cn3c(=O)cc(-c4ccccc4)c4c(C)nn(C)c43)c(C)o2)cc1`: the Potency entry was “inactive”.

Regarding `CCCn1c(=O)c(-c2ccccc2)c(O)c2ccccc21`, the Potency entry was “inactive”.

Regarding `Cc1ccc(NC(=O)C(Cc2ccccc2)NS(=O)(=O)c2ccc3c(c2)oc(=O)n3C)cc1C` (stereo not drawn), the Potency result is “inactive”.

Take `CCOc1c(CNCc2ccc(C(=O)O)cc2)cccc1OC`: the Potency result was “inactive”.

Turning to `O=C(O)COc1ccc(-c2nccc(-c3cccs3)n2)cc1`, the Potency was 1.51 µM (active).

On to `COc1ccc(OC)c(NC(=O)CSC2=Nc3ccccc3C3=NC(CC(=O)NCc4ccc(F)cc4)C(=O)N23)c1` (stereo not drawn), for which the Potency entry was “inactive”.

Consider `CCOc1ccc(-c2nnn(CC(=O)N3CCN(c4ccc(F)cc4)CC3)n2)cc1OCC`, for which the Potency entry was “inactive”.

Regarding `COc1ccc(C(=O)C2CCCN(C(=O)c3cc(C)on3)C2)cc1F` (stereo not drawn), the Potency result is “inactive”.

In the case of `CN(Cc1ccccc1)C(=O)c1cc2c(=O)n(C)c3ccccc3c2s1`, the Potency result is “inactive”.

On to `CCOc1ccccc1NC(=O)Cn1nnc(C(=O)Nc2ccc(C)c(C)c2)c1N`, for which the Potency entry is “inactive”.

For the compound `Cc1ccc(CNC(=O)CCNS(=O)(=O)c2ccc3c(c2)oc(=O)n3C)cc1`, the Potency entry was “inactive”.

Regarding `Cc1cc(C(=O)N/N=C/c2ccccc2[N+](=O)[O-])c(C)o1`, the Potency was 16.9 µM (active).

With `O=C(COc1ccc2oc3c(c2c1)CCCC3)Nc1ccccn1`, the Potency was 1.07 µM (active).

Consider `C=CCNC(=O)c1ccc(C)c(Br)c1`, for which the Potency result was “inactive”.

On to `O=S(=O)(O)Oc1c[nH]c2ccccc12`, for which the Potency is 12 µM (active).

With `Cc1ccc(OCCCC(=O)Nc2ccc(N3CCOCC3)cc2)cc1`, the Potency entry is “inactive”.

As for `CC(=O)c1cccc(NC(=O)[C@@H](NC(N)=O)C(C)C)c1`, the Potency result was “inactive”.

Consider `O=C(Nc1ccccc1)N1CCN(C(=O)Nc2ccccc2)CC1`, for which the Potency entry is “inactive”.

For the compound `O=C(NCCc1ccc(Cl)cc1)c1ccc2c(c1)N(Cc1ccc(F)cc1)C(=O)CS2`, the Potency result was “inactive”.

For the compound `CC(C)NS(=O)(=O)c1ccc(OCC(=O)Nc2ccc3c(c2)OCCO3)cc1`, the activity change, negative = inhibition is 3.95% [at 2.3 µM] (inactive).

Consider `CCOc1ccc(NC(=O)CC2C(=O)N(c3cccc(OC)c3)C(=O)N2C2CCCCC2)cc1` (stereo not drawn), for which the Potency result is “inactive”.

With `Cc1ccccc1NC(=S)NC(=O)Cc1ccc(Cl)cc1`, the Potency entry was “inactive”.

For the compound `C=CCNC(=O)c1csc(-c2ccccc2)n1`, the Potency result was “inactive”.

`Cc1ccc(-c2csc(-c3c[nH]c4ccccc34)n2)cc1`: the Potency was 12 µM (active).

Take `CC(/C=C/c1ccco1)=N/NC(=O)C1COc2ccccc2O1` (stereo not drawn): the Potency result was “inactive”.

For the compound `Cc1cc(C(=O)COC(=O)CCCN2C(=O)c3ccccc3C2=O)c(C)n1C`, the Potency is 23.9 µM (active).

Take `Cc1nc2ccc(S(=O)(=O)NC(C(=O)NCc3ccccc3Cl)C(C)C)cc2s1` (stereo not drawn): the Potency result is “inactive”.

For the compound `COC(=O)COc1ccc2c(c1C)O/C(=C\c1ccco1)C2=O`, the Potency was 2.13 µM (active).

On to `Cc1cccc(NC(=O)/C(=C\c2ccco2)NC(=O)c2ccccc2)c1`, for which the Potency entry was “inactive”.

In the case of `COc1ccc(CNC(=O)c2ccc(NC(=O)N3CC4CCCN4c4ccccc43)cc2)cc1` (stereo not drawn), the Potency result is “inactive”.

Turning to `CC(C)[C@H](NC(=O)OCc1ccccc1)C(=O)OCc1ccccc1`, the Potency result was “inactive”.

`CC(C)Sc1oc(-c2cccs2)nc1S(=O)(=O)c1ccc(Cl)cc1`: the Potency entry is “inactive”.

In the case of `O=C(c1cccs1)c1cn(CCOc2ccc(Cl)cc2)c2ccccc12`, the Potency entry was “inactive”.

Take `O=C(CC(NCc1cccnc1)C(=O)O)Nc1ccc(O)cc1` (stereo not drawn): the Potency entry was “inactive”.

For the compound `Cc1c(CCOC(=O)CC23CC4CC(CC(C)(C4)C2)C3)sc[n+]1Cc1ccc([N+](=O)[O-])cc1`, the Potency entry was “inactive”.

In the case of `COc1ccc(NC(=O)c2ccco2)cc1NC(=O)c1ccc(C#N)cc1F`, the Potency result was “inactive”.

Turning to `COc1cc(OC)cc(C(=O)NCCSCc2ccc(Cl)cc2)c1`, the Potency entry is “inactive”.

On to `CCOc1cc(C2c3c(-c4ccc(Br)cc4)n[nH]c3C(=O)N2c2ccc(Cl)cc2)ccc1O` (stereo not drawn), for which the Potency entry was “inactive”.

As to `CCn1c(=O)n(CC)c2cc(N3CCCC3)c(NC(=O)c3ccccc3Br)cc21`, the Potency result is “inactive”.
